Peg3 prom inh: reduces Peg3 promoter-driven luciferase expression in HeLa. 1.7% of 360,000 active. AID 588405. inhibition, % at 20 µM. HeLa PEG-Prom luciferase reporter, luminescence, overnight;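 active = inhibition of at least 50% at 20 µM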
Shn3 inh set2: Schnurri-3 reporter inhibition in Clone20 osteoblasts; AID 588674; Clone20 osteoblast Shn3 3'UTR firefly luciferase, 24 h; 0.52% of 360,000 active; inhibition, % at 12.5 µM;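 active = mean inhibition of at least 75% with every replicate also reaching 75%; inconclusive = mean inhibition at least 75% but some replicate below; inactive = mean inhibition below 75%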;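 also: 0% = median of neutral control wells and 100% = pilot-screen positive control compound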
TWEAK-Fn14 inh: inhibitors of TWEAK-Fn14 interaction signaling. TWEAK-stimulated Fn14 reporter cells, luciferase luminescence, 8 h. inhibition, % at 10 µM. 2% of 360,000 active. AID 1159606; in the data active = inhibition above about 50%
EBV LMP1 NFkB: inhibitors of Epstein-Barr LMP1-induced NF-kappaB reporter; AID 504558; inhibition, % at 12.5 µM; LMP1-induced NF-kappaB luciferase reporter cells, luminescence; 0.69% of 350,000 active; in the data active = inhibition above about 41%; inconclusive = no clear call, values can overlap the other calls;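 also: 0% = neutral control wells and 100% = reference inhibitor control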
TROY NFkB inh: blocks TROY-dependent signaling in reporter cells. 0.98% of 360,000 active. Q293 LMP1-TROYcd NF-kB luciferase reporter, 4 h. AID 1347056. inhibition, % at 10 µM;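 active = compounds whose plate-normalised and pattern-corrected inhibition of the luciferase reporter signal at the single screening dose is 50% or more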
TRPM1 prom inh: reduces MITF-dependent TRPM1 promoter luciferase signal; SK-MEL-5 TRPM1 promoter luciferase, 24 h; inhibition, % at 12.5 µM; 0.83% of 330,000 active; AID 488899;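 active = mean inhibition across replicates of 60% or more, whatever share of single replicates reaches that level; inconclusive = some that reach 60%, reason not given; inactive = mean inhibition across replicates below 60%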
Starred values were filed as active, the others as inactive; ? = inconclusive; / = not tested or not shown. Most compounds without a hit are left out; they make up all but 4.1% or so of the library.

SMILES | Peg3 prom inh | Shn3 inh set2 | TWEAK-Fn14 inh | EBV LMP1 NFkB | TROY NFkB inh | TRPM1 prom inh
O=C(Cc1ccccc1)N1CCN(Cc2ccccn2)CC1 | -1 | -2 | 92* | 4 | -32 | 4
Oc1cc(Cl)c(Cl)c(Cl)c1 | 39 | -2 | 49 | 2 | 55* | 1
CC1=C(O)C(=O)C=C2C1=CC=C1C2(C)CCC2(C)C3CC(C)(C(=O)O)CCC3(C)CCC12C (configuration not stated) | 105* | 95* | 106* | 88* | 89* | 94*
CC1NCCC2(O)CCCCC12 (configuration not stated) | 9 | -31 | -2 | -1 | -16 | -3
COC(=O)C1=C(N)Oc2cc(C)oc(=O)c2C12C(=O)Nc1ccccc12 (configuration not stated) | 10 | -7 | -8 | -5 | 6 | 14
O=C1CC(=O)N(c2ccc(Cl)cc2)C(=O)N1 | 4 | 16 | -6 | 64* | 1 | 12
Cc1cc(OC(=O)CCNC(=O)OC(C)(C)C)c2c3c(c(=O)oc2c1)CCC3 | -140 | -32 | 63* | 4 | 37 | 0
Cn1ncnc2c(=O)n(C)c(=O)nc1-2 | 105* | 97* | 106* | 90* | 88* | 103*
CCOc1ccc(N2C(=O)/C(=C/c3ccco3)C(=O)NC2=S)cc1 | 31 | -8 | 57* | -3 | -4 | 7
CCOC(=O)[C@]12Cc3cc4ccccc4cc3[C@H]1N(Cc1ccccc1)C(=O)c1ccccc12 | / | / | 68* | / | 31 | /
COC(=O)c1c(C)n(Cc2ccc3c(c2)OCO3)c2ccc(O)cc12 | -56 | 9 | 53* | 11 | 12 | -25
CC(C)(O)/C=C/C(=O)[C@](C)(O)C1[C@H](O)C[C@@]2(C)C3CC=C4C(C[C@H](O)[C@@H](O)C4(C)C)[C@]3(C)C(=O)C[C@]12C (some centres not stated) | 61* | 46 | -7 | 27 | 56* | 71*
CCN(CC)C(=O)c1ccc(NC(=O)C2=C(C)OCCS2)cc1 | 5 | 1 | -1 | 4 | 4 | -3
COc1ccc(-c2cc(=NCCCCCC(=O)O)c3cc(C)ccc3o2)cc1 | -128 | -29 | -36 | -4 | -59 | -18
O=C1NC(=O)C2(CCCC2)C(=O)N1 | -3 | 0 | 2 | -3 | 9 | 4
CC(C)(C)N(NC(=O)c1ccccc1)C(=O)c1ccccc1 | 1 | -19 | -18 | 7 | 19 | -13
O=c1[nH]c(O)c(Cc2ccc3c(c2)OCO3)c(=O)[nH]1 | -5 | -2 | -1 | 3 | 3 | -3
CN(CC1COc2ccccc2O1)c1nc(-c2cccnc2)nc2ccccc12 (configuration not stated) | 51* | 24 | 32 | 1 | 21 | -17
CCN1C[C@]2(COC)CC[C@H](OC)[C@@]34C1[C@]1(OCO[C@@]15C[C@H](OC)[C@H]1C[C@@H]3[C@@H]5[C@H]1OC)[C@@H](O)[C@H]24 | -2 | 89* | -2 | 56* | -1 | 8
O=c1c2ccccc2nc(/C=C/c2ccccc2)n1-c1ccc(O)cc1 | 39 | 13 | 33 | -11 | 3 | 9
CC(=O)OCC12CC(OC(=O)CC(C)C)C(C)=CC1OC1C(O)C(OC(C)=O)C2(C)C12CO2 (configuration not stated) | 97* | 93* | 93* | 88* | 82* | 87*
COc1ccc(-c2ccc3c(c2)CN(c2cccc(Cl)c2)Cc2cnnn2-3)cc1 | -32 | -28 | 25 | / | -29 | /
Cc1cccc(CN2CCN(Cc3ccc(Cl)cc3)CC2)c1 | 18 | 15 | 20 | 84* | 5 | -9
Cc1cc2c(C(C)C)c(O)c(O)c(C=O)c2c(O)c1-c1c(C)cc2c(C(C)C)c(O)c(O)c(C=O)c2c1O | 94* | 92* | 102* | / | 66* | /
CCC/C=N/O | -14 | 1 | -4 | -5 | 6 | 7
SMILES | Peg3 prom inh | Shn3 inh set2 | TWEAK-Fn14 inh | EBV LMP1 NFkB | TROY NFkB inh | TRPM1 prom inh
CCOC(=O)C1(c2ccccc2)CCN(CC(=O)Nc2cccc3ccccc23)CC1 | 15 | 20 | 22 | -1 | 5 | 5
O=C1CC(N2CCC(n3c(=O)[nH]c4ccccc43)CC2)C(=O)N1Cc1ccccc1 (configuration not stated) | 14 | -5 | 17 | 5 | 19 | 11
Cc1cccc(C)c1-n1nnnc1C(c1ccccc1)N1CCC2(CC1)C(=O)NCN2c1ccccc1 (configuration not stated) | 46 | 9 | -24 | / | -12 | /
O=C(O)c1ccccc1NC(=O)N1C[C@H]2C[C@@H](C1)c1cccc(=O)n1C2 | -1 | 1 | -6 | 7 | -4 | /
CC1CN=C(Nc2cccc3ccccc23)S1 (configuration not stated) | -52 | -12 | 44 | -14 | 53* | -15
CC(Cc1ccccc1)NC(=O)NC(C)Cc1ccccc1 (configuration not stated) | -264 | -54 | 7 | -26 | -54 | -64
Oc1cc(Cl)c(Cl)c(Cl)c1Cl | 31 | -10 | 15 | 6 | 54* | 8
CCC(=O)O[C@H]1CC[C@H]2[C@@H]3CCC4=CC(=O)CC[C@]4(C)[C@H]3CC[C@]12C | 53* | 13 | -22 | 87* | 20 | 2
COc1ccc(OC)c(-n2c(O)c(C=Nc3c(C)n(C)n(-c4ccccc4)c3=O)c(=O)[nH]c2=O)c1 | -2 | 23 | -16 | 12 | 4 | -2
CCN(CC)C(=O)c1ccc(NC(=O)CCCSc2ccccc2)cc1 | -7 | 10 | -4 | -4 | -4 | -3
CCCCn1c(NS(=O)(=O)c2ccccc2)c(C(=O)OCC)c2nc3ccccc3nc21 | 18 | 19 | 80* | 4 | 69* | 15
COc1ccc2[nH]c(C)c(CCNCc3cc(OC)c(OC)c(OC)c3)c2c1 | 4 | 44 | -10 | -1 | 5 | 10
CC(c1ccccc1)[n+]1ccccc1 (configuration not stated) | -4 | -14 | -1 | 6 | 3 | 9
CCCCN=C[C@]12CCC(O)CC1(O)CCC1[C@@H]2CC[C@]2(C)[C@H](C3C=CC(=O)O3)CCC12O (some centres not stated) | 107* | -31 | 76* | 2 | 35 | 78*
CC1CC(C)CC(C)C(O)C(C#N)=CC=CCC(C2CCCC2C(=O)O)OC(=O)CC(O)C(C)C1 (configuration not stated) | 51* | 97* | 100* | ? | 81* | 92*
CCOC(=O)[C@]12Cc3cc(Cl)ccc3[C@H]1N(C)C(=O)c1ccccc12 | / | / | 1 | / | 10 | /
